Some test systems named below: T-47D breast; BT-549 breast; SW-620 colon; MCF7 breast; HCT-116 colon; HCC-2998 colon; KM12 colon; MDA-MB-435 melanoma.
What all share (experiment): NCI-60 one-dose screen, 48 h (100 = growth as untreated, 0 = no growth, -100 = all killed)
What all share (conditions): 10 µM unless noted

Compounds without any hit were thinned out: in the full panel of roughly 83,000, 20% have a hit.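 Negative percent growth values reflect cell death: -40 means 40% of the cells present at the start died, and -100 means all died.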 Values without a mark were called inactive. Active and inactive are the calls of the source. The calls were made as follows: active = growth percent below 10; inactive = the rest.

Regarding `CCN(CC)CCCCNc1c2ccc(Cl)cc2nc2ccc(OC)cc12`, the growth with T-47D breast is -16.9% (active); with BT-549 breast it was -29.5% (active); in the assay with SW-620 colon, -24.8% (active); in the assay on MCF7 breast, -30% (active); in the assay with HCT-116 colon, -39.5% (active); in the assay with HCC-2998 colon, -78.6% (active). The growth in the assay on KM12 colon was -6.4% (active).

With `COc1ccc(NC2=C(Sc3nc(C)cc(C)n3)C(=O)N(Cc3ccccc3)C2=O)cc1Cl`, the growth was 41.9% [30 µM] with T-47D breast; 65.4% [30 µM] in the assay on BT-549 breast; 86.6% [30 µM] with MDA-MB-435 melanoma; 88.7% [30 µM] in the assay with SW-620 colon; 48.4% [30 µM] with MCF7 breast; 76.9% [30 µM] with HCT-116 colon. Also, in the assay on KM12 colon, the growth is 99.2% [30 µM].

With `N#CCCN=Nc1c(O)[nH]c2ccc(F)cc12`, the growth with T-47D breast is 96.4%; in the assay on BT-549 breast, 108%; in the assay with SW-620 colon, 98.3%; with MCF7 breast, 93.9%; in the assay with HCT-116 colon, 95.1%; in the assay on HCC-2998 colon, 97.9%. Also, in the assay with KM12 colon, the growth is 101%.

With `CCOc1nc(-c2ccccc2)cc2c(O)c(C(=O)O)[nH]c(=O)c12`, the growth in the assay on T-47D breast is 97.9%; in the assay with BT-549 breast, 108%; in the assay on MDA-MB-435 melanoma it was 109%; in the assay on SW-620 colon, 114%; in the assay on MCF7 breast, 103%; in the assay on HCT-116 colon it was 105%. For the same molecule, the growth in the assay on KM12 colon was 93.4%.

Turning to `CC[C@H]1OC(=O)[C@H](C)[C@@H](O[C@H]2C[C@@](C)(OC)[C@@H](O)[C@H](C)O2)[C@H](C)[C@@H](O[C@@H]2O[C@H](C)C[C@H](N(C)C)[C@H]2O)[C@](C)(O)C[C@H](C)CN(C)[C@H](C)[C@@H](O)[C@]1(C)O`, the growth in the assay on T-47D breast is 108%; with BT-549 breast it was 98.4%; in the assay with MDA-MB-435 melanoma it was 96.9%; in the assay with SW-620 colon, 84.2%; in the assay with HCT-116 colon, 90.3%; with HCC-2998 colon it was 95.9%. In addition, the growth in the assay on KM12 colon was 95.4%.

Consider `CC(=O)Nc1ccc(S(=O)(=O)Nc2cccc(-c3nc(-c4ccc(NC(=O)c5cccnc5)cc4Cl)no3)c2)cc1`, for which the growth in the assay on T-47D breast is 14%; in the assay with BT-549 breast, 33.3%; in the assay on SW-620 colon, 29.5%; with MCF7 breast, 17.1%; in the assay with HCT-116 colon, 30.4%; in the assay with HCC-2998 colon it was 69.1%. In addition, the growth in the assay with KM12 colon was 28.7%.

Consider `CCCCCCCCCCCCC[N+](C)(C)Cc1ccccc1`, for which the growth in the assay with T-47D breast is 15.1%; with BT-549 breast it was -72.9% (active); with MDA-MB-435 melanoma, -73.6% (active); with SW-620 colon, -37.6% (active); with HCT-116 colon, -89.9% (active); with HCC-2998 colon, -80.5% (active). Also, in the assay on KM12 colon, the growth is -93.6% (active).

Regarding `CCC#CC[C@H](O)C/C=C1/C(=O)C=C[C@@H]1C/C=C\CCCC(=O)OC`, the growth was 5.68% (active) with T-47D breast; -0.591% (active) in the assay on BT-549 breast; 1.89% (active) in the assay with MDA-MB-435 melanoma; -12.5% (active) with SW-620 colon; 15.1% in the assay on MCF7 breast; -49.7% (active) in the assay with HCT-116 colon. Also, the growth in the assay on KM12 colon is -49% (active).

Turning to `C=CCSSc1ncnc2c1ncn2C1OC(CO)C(O)C1O` (stereo unspecified), the growth in the assay on T-47D breast was 24.3%; in the assay with BT-549 breast it was 54.8%; with SW-620 colon, 53.8%; in the assay on MCF7 breast, 4.74% (active); in the assay with HCT-116 colon, 22.4%; with HCC-2998 colon it was 35.1%.

On to `Oc1cccc(-c2nc(N3CCOCC3)c3c4c(sc3n2)CCCC4)c1`, for which the growth is 9.18% (active) with T-47D breast; 45.4% with BT-549 breast; 63.3% in the assay with SW-620 colon; 42% in the assay on MCF7 breast; 66.5% in the assay on HCT-116 colon; 81.9% with HCC-2998 colon. Moreover, in the assay on KM12 colon, the growth was 62.6%.

For `C=C1C(=O)O[C@H]2[C@H]1CC/C(COC(=O)NCCc1ccc(OC)c(OC)c1)=C\CC[C@@]1(C)O[C@@H]21`, the growth in the assay with T-47D breast was 33.2%; with BT-549 breast, 64.3%; in the assay with MDA-MB-435 melanoma, 58.3%; with SW-620 colon, 18.9%; with MCF7 breast, 34.8%; in the assay with HCT-116 colon, 5.66% (active). Moreover, the growth in the assay on KM12 colon is 84.4%.

As to `CCOc1ccc(C(C)=O)cc1NC(=O)c1cccc(-c2nnn(CC)n2)c1`, the growth in the assay with T-47D breast is 29.6%; in the assay with BT-549 breast, 58.5%; in the assay with MDA-MB-435 melanoma, -47.6% (active); in the assay with SW-620 colon it was 31.2%; with MCF7 breast, 32.5%; with HCT-116 colon, 19.3%. Further, the growth in the assay on KM12 colon is 23.8%.

With `CC1=C[C@H]2c3c(c(O)c(O)c4oc5c(C)cccc5c(=O)c34)[C@H](c3cc(O)c(O)c4oc5c(C)cccc5c(=O)c34)[C@H]2C(C)(C)C1`, the growth in the assay on T-47D breast was 13.7%; in the assay on BT-549 breast, 27.2%; in the assay on SW-620 colon, 18.7%; with MCF7 breast, 9.38% (active); in the assay on HCT-116 colon it was 1.97% (active); in the assay on HCC-2998 colon, 11.2%. Besides, in the assay on KM12 colon, the growth is 7.31% (active).

For the molecule `O=c1oc2c(C(F)(F)F)cccc2cc1-c1csc(Nc2ccc(OCCF)cc2)n1`, the growth with T-47D breast is 71.1%; with BT-549 breast, 31.5%; in the assay with MDA-MB-435 melanoma it was -22.9% (active); in the assay on SW-620 colon it was 26.1%; in the assay on MCF7 breast, 15.3%; in the assay on HCT-116 colon, -26.3% (active). The growth in the assay on KM12 colon was 2.28% (active).

Consider `NS(=O)(=O)c1ccc(CN=C2NC(=O)S/C2=C\c2ccc(Br)cc2)cc1`, for which the growth is 99.2% in the assay with T-47D breast; 103% with BT-549 breast; 97.9% in the assay with SW-620 colon; 93.5% in the assay on MCF7 breast; 94.7% in the assay on HCT-116 colon; 107% in the assay with HCC-2998 colon.

For `CN1C(=O)C2(SCC(C(=O)NCc3ccccc3)N2C(=O)C2CCCCC2)c2ccccc21` (stereo unspecified), the growth was 101% in the assay on T-47D breast; 98.3% with BT-549 breast; 91.8% in the assay with SW-620 colon; 94.8% with MCF7 breast; 96.2% in the assay with HCT-116 colon; 109% with HCC-2998 colon. For the same molecule, the growth in the assay with KM12 colon is 92.1%.

As to `NC(=O)c1cc(Cl)ccc1NC(=O)/C=C/c1ccccc1`, the growth in the assay with T-47D breast is 14.9%; with MDA-MB-435 melanoma it was -13.3% (active); in the assay on SW-620 colon, 26.1%; in the assay with MCF7 breast, 10.9%; in the assay with HCT-116 colon, 29.2%; in the assay on HCC-2998 colon, 60.1%.

The values are drawn from PubChem BioAssay (NCI).
